# Values joined by “and” are separate entries in the source; they are usually repeats but may differ in a detail not shown here. Identical values can stand only once. About 79,000 compounds went through this panel and 15% of them were active in at least one assay; those are over-represented in the sample as a whole. A number with no mark means an inactive call. Active and inactive are the calls of the source. Rule as the data show it: active = growth inhibition above about 70%; inactive = the rest.
# Assay: NCI Yeast Anticancer Drug Screen. Data for the bub3 strain (AID 167)
# Details: S. cerevisiae bub3 mutant strain, at 50.0 µM (retest, dose inferred, filed as 5.0), hits give high values
# In short: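 Steps: expose the mutant yeast strain to compound; grow alongside vehicle-treated cultures; measure growth; express inhibition against the vehicle cultures.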
row,Structure (SMILES),growth inhibition
1,COc1cccc2c1C(=O)c1c(O)c3c(c(O)c1C2=O)C[C@@](O)(C(C)=O)C[C@@H]3OC1CC(O)C(O)C(C)O1 (stereo partly specified),96% (active)
2,COc1cccc2c1C(=O)c1c(O)c3c(c(O)c1C2=O)C[C@@](O)(C(C)=O)C[C@@H]3OC1CC(N(C)C)C(O)C(C)O1 (stereo partly specified),99% (active)
3,C[N+]1(C)CCC(c2ccccc2)(c2ccccc2)C(=O)C1,-27%
4,CC[C@@]1(OC(=O)C(N)CCCCN)C(=O)OCc2c1cc1n(c2=O)Cc2cc3ccccc3nc2-1 (stereo partly specified),30%
5,CCN(CCO)CCNc1ccc(C)c2sc3ccccc3c(=O)c12,98% (active)
6,NC(=O)SCC(=O)NNc1ccccc1,88% (active)
7,CCN(CC)c1ccc(C(=C2C=CC(=[N+](CC)CC)C=C2)c2ccc(N(CC)CC)cc2)cc1,90% (active)
8,Nc1ncnc2c(C3OC(CO)C(O)C3O)scc12 (stereo unspecified),30%
9,Nc1ccc(Cn2ccc3c4c(N)nc(N)nc4ccc32)cc1,84% (active)
10,Cc1n(CC(C)C)c2c([n+]1C)C(=O)c1ccccc1C2=O,99% (active)
11,c1ccc(Cc2cc3ccccc3c3ccccc23)cc1,3%
12,Nc1nc(N)c2c(Cl)c(CNc3ccc(Cl)c(Cl)c3)ccc2n1,98% (active)
13,C=C1CC2(CC(c3ccccc3OC)OC(c3ccccc3OC)C2)OC1=O (stereo unspecified),14%
14,O=[N+]([O-])c1c(Cl)nc2ccccn12,14%
15,C/C(=N\NC(=S)N1CCN(c2ccccn2)CC1)c1nccs1,99% (active)
16,Clc1nc(Cl)c(Cl)c(Cl)n1,99% (active)
17,COc1ccc(COc2ccc(C(=O)CCN3CCOCC3)cc2)cc1,80% (active)
18,O/N=C/c1cc(I)c(O)c(I)c1,99% (active)
19,COC1OC2COC(c3ccccc3)OC2C(O)C1OS(=O)(=O)c1ccc(C)cc1 (stereo unspecified),2%

row,Structure (SMILES),growth inhibition
1,C=C1CC2(CC(c3ccccc3C)OC(c3ccccc3C)C2)OC1=O (stereo unspecified),87% (active)
2,Cc1ccc2c(c1)C1(C)OC(C=CC1=O)O2 (stereo unspecified),100% (active)
3,COc1cc(OC)c(OC)cc1/C=C\c1ccnc2ccccc12,79% (active)
4,Cc1n(Cc2ccccc2)c2c([n+]1C)C(=O)c1ccccc1C2=O,98% (active)
5,O=[N+]([O-])c1cc2c(cc1S(=O)(=O)O)C1C(C3C2C2(Cl)C(Cl)=C(Cl)C3(Cl)C2(Cl)Cl)C2(Cl)C(Cl)=C(Cl)C1(Cl)C2(Cl)Cl (stereo unspecified),44%
6,CCOC(=O)Nc1c(C)cc(C)c(Br)c1C,-8%
7,COc1cc2c(c(OC)c1OC)-c1ccc(SC)c(=O)cc1C(NC(=O)c1ccccc1)CC2 (stereo unspecified),63%
8,CCCCCCCCCCS(=O)CC(CO)NC(=O)/C=C/c1c(C)[nH]c(=O)[nH]c1=O (stereo unspecified),96% (active)
9,C/C(N=NC(=S)N1CCCCCC1)=C1\C=CC=CN1O,33%
10,Cc1cc(NCCCCCCCNc2cc(C)nc3cc([N+](=O)[O-])ccc23)c2ccc([N+](=O)[O-])cc2n1,83% (active)
11,CC1CC[P+](c2ccccc2)(c2ccccc2)c2c1ccc1ccccc21 (stereo unspecified),99% (active)
12,O=C1C(Cl)=C(N2CCN(C3=C(Cl)C(=O)c4ccccc4C3=O)CC2)C(=O)c2ccccc21,98% (active)
13,CCN1CCC(O)(c2ccc(Oc3ccccc3)cc2)C(C(=O)c2ccc(Oc3ccccc3)cc2)C1 (stereo unspecified),38%
14,Cc1ccc(NCCN(C)C)c2c(=O)c3cc(O)ccc3sc12,98% (active)
15,COc1ccc2nc(C)cc(NCCCCCCCCCNc3cc(C)nc4ccc(OC)cc34)c2c1,88% (active)
16,Cc1n(-c2ccccc2)c2c([n+]1Cc1ccc([N+](=O)[O-])cc1)C(=O)c1ccccc1C2=O,98% (active)
17,CC1(O)Cc2c(O)c3c(c(O)c2CC1O)C(=O)C=CC3=O (stereo unspecified),56%
18,c1ccc(C2=NC(c3ccccc3)=NS(S3=NC(c4ccccc4)=NC(c4ccccc4)=N3)=N2)cc1 (stereo unspecified),97% (active)
19,CC[C@](O)(CC(=O)O[C@H]1C(=O)O[C@@H]2C[C@H]3C(C)=CC(=O)[C@@H](O)[C@]3(C)[C@H]3[C@@]4(O)OC[C@]32[C@@H]1[C@@H](C)[C@H]4O)C(C)C,98% (active)

# Same assay, conditions: S. cerevisiae bub3 mutant strain, at 50.0 µM, hits give high values
row,Structure (SMILES),growth inhibition
1,COc1cccc2c1C(=O)c1c(O)c3c(c(O)c1C2=O)C[C@@](O)(C(C)=O)C[C@@H]3OC1CC(O)C(O)C(C)O1 (stereo partly specified),85.3% (active)
2,COc1cccc2c1C(=O)c1c(O)c3c(c(O)c1C2=O)C[C@@](O)(C(C)=O)C[C@@H]3OC1CC(N(C)C)C(O)C(C)O1 (stereo partly specified),88% (active)
3,C[N+]1(C)CCC(c2ccccc2)(c2ccccc2)C(=O)C1,-8.9% and 8.6%
4,CC[C@@]1(OC(=O)C(N)CCCCN)C(=O)OCc2c1cc1n(c2=O)Cc2cc3ccccc3nc2-1 (stereo partly specified),64.1%
5,CCN(CCO)CCNc1ccc(C)c2sc3ccccc3c(=O)c12,90.5% (active)
6,NC(=O)SCC(=O)NNc1ccccc1,86% (active)
7,CCN(CC)c1ccc(C(=C2C=CC(=[N+](CC)CC)C=C2)c2ccc(N(CC)CC)cc2)cc1,74.6% (active)
8,Nc1ncnc2c(C3OC(CO)C(O)C3O)scc12 (stereo unspecified),47.6%
9,Nc1ccc(Cn2ccc3c4c(N)nc(N)nc4ccc32)cc1,41.4%
10,Cc1n(CC(C)C)c2c([n+]1C)C(=O)c1ccccc1C2=O,89.5% (active)
11,c1ccc(Cc2cc3ccccc3c3ccccc23)cc1,91.3% (active)
12,Nc1nc(N)c2c(Cl)c(CNc3ccc(Cl)c(Cl)c3)ccc2n1,89.7% (active)
13,C=C1CC2(CC(c3ccccc3OC)OC(c3ccccc3OC)C2)OC1=O (stereo unspecified),60.5%
14,O=[N+]([O-])c1c(Cl)nc2ccccn12,-2.05%
15,C/C(=N\NC(=S)N1CCN(c2ccccn2)CC1)c1nccs1,87.3% (active)
16,Clc1nc(Cl)c(Cl)c(Cl)n1,33%
17,COc1ccc(COc2ccc(C(=O)CCN3CCOCC3)cc2)cc1,97.4% (active)
18,O/N=C/c1cc(I)c(O)c(I)c1,98.8% (active)
19,COC1OC2COC(c3ccccc3)OC2C(O)C1OS(=O)(=O)c1ccc(C)cc1 (stereo unspecified),32.3% and -1.1%

row,Structure (SMILES),growth inhibition
1,C=C1CC2(CC(c3ccccc3C)OC(c3ccccc3C)C2)OC1=O (stereo unspecified),78.4% (active)
2,Cc1ccc2c(c1)C1(C)OC(C=CC1=O)O2 (stereo unspecified),87.8% (active)
3,COc1cc(OC)c(OC)cc1/C=C\c1ccnc2ccccc12,62.8%
4,Cc1n(Cc2ccccc2)c2c([n+]1C)C(=O)c1ccccc1C2=O,89.2% (active)
5,O=[N+]([O-])c1cc2c(cc1S(=O)(=O)O)C1C(C3C2C2(Cl)C(Cl)=C(Cl)C3(Cl)C2(Cl)Cl)C2(Cl)C(Cl)=C(Cl)C1(Cl)C2(Cl)Cl (stereo unspecified),71.2% (active)
6,CCOC(=O)Nc1c(C)cc(C)c(Br)c1C,98.6% (active)
7,COc1cc2c(c(OC)c1OC)-c1ccc(SC)c(=O)cc1C(NC(=O)c1ccccc1)CC2 (stereo unspecified),78.5% (active)
8,CCCCCCCCCCS(=O)CC(CO)NC(=O)/C=C/c1c(C)[nH]c(=O)[nH]c1=O (stereo unspecified),88.3% (active)
9,C/C(N=NC(=S)N1CCCCCC1)=C1\C=CC=CN1O,69%
10,Cc1cc(NCCCCCCCNc2cc(C)nc3cc([N+](=O)[O-])ccc23)c2ccc([N+](=O)[O-])cc2n1,73.1% (active)
11,CC1CC[P+](c2ccccc2)(c2ccccc2)c2c1ccc1ccccc21 (stereo unspecified),88.6% (active)
12,O=C1C(Cl)=C(N2CCN(C3=C(Cl)C(=O)c4ccccc4C3=O)CC2)C(=O)c2ccccc21,87.9% (active)
13,CCN1CCC(O)(c2ccc(Oc3ccccc3)cc2)C(C(=O)c2ccc(Oc3ccccc3)cc2)C1 (stereo unspecified),-23.9%
14,Cc1ccc(NCCN(C)C)c2c(=O)c3cc(O)ccc3sc12,88.4% (active)
15,COc1ccc2nc(C)cc(NCCCCCCCCCNc3cc(C)nc4ccc(OC)cc34)c2c1,78.5% (active)
16,Cc1n(-c2ccccc2)c2c([n+]1Cc1ccc([N+](=O)[O-])cc1)C(=O)c1ccccc1C2=O,88.5% (active)
17,CC1(O)Cc2c(O)c3c(c(O)c2CC1O)C(=O)C=CC3=O (stereo unspecified),24.2%
18,c1ccc(C2=NC(c3ccccc3)=NS(S3=NC(c4ccccc4)=NC(c4ccccc4)=N3)=N2)cc1 (stereo unspecified),38%
19,CC[C@](O)(CC(=O)O[C@H]1C(=O)O[C@@H]2C[C@H]3C(C)=CC(=O)[C@@H](O)[C@]3(C)[C@H]3[C@@]4(O)OC[C@]32[C@@H]1[C@@H](C)[C@H]4O)C(C)C,90.3% (active)

# From PubChem BioAssay (NCI)
